# Results: the supplement of paper PMC10646978
# ± gives the standard deviation.
# Legend:
# Details in all cases: modulator concentration 10 µM
# [1] = system: RAW-Dual (murine macrophage reporter line); experiment: NF-kB reporter (SEAP) activity fold change vs agonist alone; higher = enhanced NF-kB activity
# How it was run: (§1)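 RAW-Dual murine macrophage reporter cells were plated at 50 000 per well in 384-well plates, pin-transferred compound to 10 μM final, and pre-incubated for 1 hour at 37 °C before a PRR agonist was added and the cells incubated overnight. NF-κB activity was read from supernatant SEAP with QUANTI-Blue at 620 nm absorbance, and IRF activity from Lucia luciferase with QUANTI-Luc by luminescence. Each signal was expressed as fold change by dividing by the mean agonist-only control on the same plate. Two replicate plates were averaged, with errors obtained by propagation.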
# [2] = system: RAW-Dual (murine macrophage reporter line); experiment: IRF reporter (Lucia luciferase) activity fold change vs agonist alone; higher = enhanced IRF activity
# How it was run: as §1
# [3] = system: RAW-Dual (murine macrophage reporter line); experiment: viability score (confluency relative to resting cells, overnight) (fraction); higher = more viable, active = viable (0.7 or more)
# How it was run: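 RAW-Dual macrophages in 384-well plates were incubated overnight with compound, final concentration 10 μM. Confluency images from IncuCyte were processed in IncuCyte software into two masks covering all imaged wells. The viability score is each well's confluency relative to resting cells, and a compound met the cutoff when both masks exceeded 70% of resting cells.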
# [4] = agonist: CpG ODN 1826 0.5 ug/mL
SMILES,"NF-kB reporter [1, 4]",NF-kB reporter ([1]; agonist: LPS 0.1 ug/mL),NF-kB reporter ([1]; agonist: MPLA […]),IRF reporter ([2]; agonist: 3'3'-cGAMP 10 ug/mL),IRF reporter ([2]; agonist: LPS 0.1 ug/mL),IRF reporter ([2]; agonist: MPLA […]),viability score [3]
COc1ccc(S(=O)(=O)NCCn2nc(C(F)(F)F)cc2C2CC2)cc1,0.935 ± 0.077,1.09 ± 0.083,1.04 ± 0.029,0.996 ± 0.037,0.953 ± 0.096,0.834 ± 0.15,0.979 (active)
COC(=O)C=C1SC(Nc2ccc(Cl)c(Cl)c2)=NC1=O,1.13 ± 0.081,0.966 ± 0.091,0.968 ± 0.035,0.988 ± 0.11,0.982 ± 0.11,0.966 ± 0.23,0.994 (active)
Cc1nc(-c2ccc(S(=O)(=O)N3C4CCC3CC(Oc3cccnc3)C4)cc2)co1 (configuration not stated),1 ± 0.093,1.08 ± 0.086,0.94 ± 0.051,1.04 ± 0.077,1.14 ± 0.087,1 ± 0.092,1.01 (active)
O=C1OC(c2ccc3ccccc3c2)=NC1=Cc1ccc(Br)c([N+](=O)[O-])c1,0.963 ± 0.15,0.878 ± 0.08,0.896 ± 0.1,0.861 ± 0.04,1.16 ± 0.11,1.19 ± 0.24,0.998 (active)
Cc1cn([C@H]2C=C[C@@H](CO)O2)c(=O)[nH]c1=O [Prestw-1279],1.13 ± 0.11,1.05 ± 0.13,0.957 ± 0.077,0.969 ± 0.074,0.94 ± 0.092,0.877 ± 0.13,0.998 (active)
CCCC(CCC)C(N)=O,1.09 ± 0.093,0.95 ± 0.083,0.999 ± 0.023,1.08 ± 0.17,1.04 ± 0.12,0.983 ± 0.19,0.996 (active)
COc1ccc(CC(=O)Nc2nc(CSCc3ccc(F)cc3)cs2)cc1,0.968 ± 0.057,1.06 ± 0.081,1.08 ± 0.069,0.832 ± 0.036,0.981 ± 0.045,0.968 ± 0.1,0.941 (active)
CN(C)CCOC1=Cc2ccccc2Sc2ccc(Cl)cc21 [Prestw-1368],0.965 ± 0.077,0.97 ± 0.094,1.11 ± 0.039,0.772 ± 0.031,0.895 ± 0.061,0.761 ± 0.099,0.994 (active)
CC1CC(C)CN(S(=O)(=O)CCCOc2ccc3c(c2)OCO3)C1 (configuration not stated),1.05 ± 0.06,1.04 ± 0.064,1.01 ± 0.061,0.906 ± 0.03,1.24 ± 0.09,1.05 ± 0.14,0.956 (active)
CN(C)C1C(O)=C(C(N)=O)C(=O)C2(O)C(O)=C3C(=O)c4c(O)ccc(Cl)c4C(O)C3CC12.Cl (configuration not stated),1.37 ± 0.35,1.1 ± 0.067,1.01 ± 0.067,0.894 ± 0.038,1.19 ± 0.14,1.08 ± 0.15,0.991 (active)
O=C1C(=CNCCN2CCOCC2)C(C(F)(F)F)=NN1c1nc2ccccc2s1,0.967 ± 0.079,1.01 ± 0.056,0.863 ± 0.06,0.947 ± 0.044,1.32 ± 0.17,0.98 ± 0.065,1.01 (active)
CCS(=O)(=O)c1ccc(-c2cccc(NC(=O)CC3CCCC3)c2)nn1,1.19 ± 0.099,0.932 ± 0.073,1.01 ± 0.029,0.905 ± 0.033,0.973 ± 0.056,0.926 ± 0.13,0.999 (active)
CS(=O)(=O)C1CC2CCC(C1)N2C(=O)c1cccc(Oc2ccc(F)cc2)c1 (configuration not stated),1.07 ± 0.09,1.13 ± 0.097,1.06 ± 0.15,0.94 ± 0.048,1.2 ± 0.085,1.33 ± 0.17,0.99 (active)
COc1cc2ncnc(Nc3ccc(F)c(Cl)c3)c2cc1OCCCN1CCOCC1.Cl,0.0798 ± 0.019,0.978 ± 0.06,1.08 ± 0.1,0.193 ± 0.015,0.835 ± 0.1,1.16 ± 0.11,0.592 (inactive)
CCN(CC)CCN1C(=O)C(O)=C(C(=O)c2ccc(Br)cc2)C1c1ccccc1F (configuration not stated),0.741 ± 0.061,0.884 ± 0.1,0.985 ± 0.1,0.94 ± 0.045,1.14 ± 0.08,1.2 ± 0.15,1.01 (active)
CC(=O)NNC(=O)c1ccncc1,1.13 ± 0.089,1.13 ± 0.074,1.03 ± 0.043,1 ± 0.15,1.07 ± 0.14,1.07 ± 0.26,0.996 (active)
OCCN1CCN(CC/C=C2/c3ccccc3Sc3ccc(Cl)cc32)CC1 [Prestw-998],0.395 ± 0.067,0.914 ± 0.093,1.36 ± 0.26,0.303 ± 0.008,1.85 ± 0.3,2.43 ± 0.28,0.624 (inactive)
COc1ccc(-n2c(C)c([N+](=O)[O-])c3ccc(O)cc32)cc1,0.835 ± 0.15,1.26 ± 0.1,1.34 ± 0.17,0.393 ± 0.021,0.594 ± 0.089,0.601 ± 0.063,0.999 (active)
CC(CN1c2ccccc2Sc2ccccc21)N(C)C.Cl (configuration not stated),0.789 ± 0.11,1.17 ± 0.29,0.96 ± 0.055,0.336 ± 0.024,1.16 ± 0.42,1.15 ± 0.091,0.389 (inactive)
CSc1ccc(C(=O)O)s1,1.02 ± 0.13,1.08 ± 0.09,1.03 ± 0.065,1.01 ± 0.21,1.03 ± 0.059,1.03 ± 0.15,1.01 (active)
O=C(NCCCCNC(=O)c1cncc(Br)c1)c1cncc(Br)c1,0.947 ± 0.053,0.973 ± 0.095,0.907 ± 0.075,0.946 ± 0.038,1.37 ± 0.093,1.16 ± 0.24,0.991 (active)
COc1ccc(CC(=O)N2CCC(N3CCC(OC)CC3)CC2)cc1OC,0.965 ± 0.063,1.09 ± 0.087,0.893 ± 0.041,0.949 ± 0.05,1.02 ± 0.11,1.08 ± 0.35,0.974 (active)
C#CCN[C@@H]1CCc2ccccc21 [Prestw-1734],1.05 ± 0.06,0.933 ± 0.11,0.978 ± 0.026,0.977 ± 0.037,0.957 ± 0.054,0.973 ± 0.1,0.996 (active)
COc1ccc(C2C3=C(CC(c4ccccc4)CC3=O)Nc3ccccc3N2C(=O)C(C)C)cc1OC (configuration not stated),1.02 ± 0.089,1.05 ± 0.063,1.01 ± 0.071,1.02 ± 0.025,1.56 ± 0.21,1.2 ± 0.087,1.01 (active)
COc1ccc(C2=CC(c3cc(OC)c(OC)c(OC)c3)n3ncnc3N2)cc1 (configuration not stated),1.26 ± 0.087,1.08 ± 0.066,1.22 ± 0.087,1.15 ± 0.047,1.07 ± 0.07,1.27 ± 0.15,0.985 (active)
O=C(c1ccc(C(F)(F)F)nc1)N1CC(n2cc(C3CC3)nn2)C1,0.889 ± 0.073,0.931 ± 0.095,1.13 ± 0.082,1.01 ± 0.071,1.06 ± 0.15,1.08 ± 0.29,0.942 (active)
